# AMA1 RON2 block – disrupts binding of P. falciparum AMA1 to RON2; AlphaScreen AMA1-biotinylated RON2 peptide binding; Potency, µM (highest dose often 58.2 µM), for the others: at the highest dose activity change, negative = inhibition, usual class: inhibitors; 360,000 tested, 0.2% active;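 further: 0% = vehicle wells and -100% = peptide control; nearly all actives have a fitted effect of over 45% in size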
#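 AMA1 (3D7) with his tag at 25 nM final met compounds first, then biotinylated RON2 peptide at 25 nM; detection used donor plus acceptor beads, 10 µg/mL apiece, read by AlphaScreen after 30 min at room temperature.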
# NS1 function inh – inhibitors of influenza NS1 protein function; Potency, µM (top dose mostly 46.1 µM), for inactives: at the highest dose activity, positive = more growth; 270,000 tested, 0.4% active; AID 2326; calls by dose curve; further: actives are rising curves; nearly all actives have a fitted effect of over 50% in size
#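 Read-out: OD600 growth recovery of NS1-expressing budding yeast. Cells grown overnight at 30C in -URA glucose medium, washed, resuspended and diluted 1:100 in 2% galactose assay medium, pH 6.0. Same strain lacking NS1 served as positive control.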
# Pf growth 96h – P. falciparum growth inhibition at 96 hour, primary screen for plastid delayed-death inhibitors | Potency, µM (top dose mostly 28.7 µM), for inactives: top-dose activity change, negative = inhibition, most hits filed as inhibitors | 320,000 tested, 6.9% active | P. falciparum luciferase reporter growth, 96 h; further: on the % scale 0 is the no-effect control and ±100 the full control effect
#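 Delayed-death screen, second-generation endpoint: infected erythrocytes, 2% hematocrit, 0.05% parasitemia final; 96 hours at 37 C, 5% CO2; luciferase detection reagent; luminescence decrease equals reduced growth.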
# Sm TGR block – blocks Schistosoma mansoni thioredoxin glutathione reductase. 360,000 tested, 3% active. AID 485364. Potency, µM (doses to about 114 µM), for inactives: top-dose activity change, negative = inhibition, usual class: inhibitors. purified TGR, DTNB reduction, TNB absorbance 405 nm; further: on the % scale 0 is the no-effect control and ±100 the full control effect; nearly all actives have a fitted effect of over 60% in size
#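 TGR 20 nM + NADPH 100 uM (dispensed conc.), cpd preinc 15 min RT; start with NADPH (500 uM addition) then DTNB (15 mM addition). Kinetic TNB absorbance, 405 nm filter. Four-parameter Hill fit across titration.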
# Pf growth 48h – inhibits P. falciparum growth in the first generation, 48 h | P. falciparum luciferase growth in erythrocytes, 48 h | AID 504832 | Potency, µM (series often up to 28.7 µM), for the others: top-dose activity change, negative = inhibition, usual class: inhibitors | 310,000 tested, 5.9% active; further: on the % scale 0 is the no-effect control and ±100 the full control effect
#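 Growth was read as firefly luciferase luminescence after a 48 h, 37 C, 5% CO2 exposure of compounds to reporter-bearing P. falciparum cultures (0.1% parasitemia, 2% hematocrit final) in Albumax-supplemented RPMI 1640.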
# Active calls of the source: *; ? = inconclusive; nt = no result given; [ ] = remark or other dose. In the library only some 11% were active in any assay of this set; here they are far more common. Unless noted, the call rests on the fitted dose curve; in most records, active means well fitted curve in the direction sought with a large enough effect; inconclusive means small, poorly fitted or top-dose-only effect, or another doubt; inactive means no such curve, though single readings can be large; an effect the other way counts as inactive or inconclusive. Potency means the concentration at half of the fitted maximal effect.
SMILES,AMA1 RON2 block,NS1 function inh,Pf growth 96h,Sm TGR block,Pf growth 48h
COc1cc(NC(=O)Cn2nc(C(F)(F)F)c3c2CCCC3)cc(OC)c1OC,5.9%,-6.7%,nt,-0.5%,10.4µM*
O=S(=O)(c1ccc(F)cc1)n1cnc2ccccc21,-1.8%,21.0%,?,7.6%,0.0%
Cc1c(C(=O)O)nn(-c2cccc(C(F)(F)F)c2)c(=O)c1C#N,8.0%,-7.7%,?,4.3%,9.1%
N#Cc1ccccc1OCCn1cncn1,-2.5%,11.6%,-4.8%,-14.5%,14.1%
COCCCn1c(=O)/c(=C\c2ccccc2OC(F)F)s/c1=C(/C#N)C(=O)NC(C)C,2.8%,-6.9%,13.8%,7.4%,-5.6%
COc1cc2c(cc1OCc1ccccc1)/C(=C/C(=O)OCc1ccccc1)OC2,-1.5%,nt,nt,nt,nt
COC(=O)CN1C(c2cccc(Cl)c2)=Nc2ccc(Cl)cc2C1c1ccccc1 (stereo unspecified),-26.8%,-38.6%,1.65µM*,-5.6%,2.33µM*
O=C(COC(=O)/C=C/c1ccc(F)cc1)NC(=O)NCc1ccccc1,-1.4%,nt,nt,nt,nt
COc1cc(OC)c(NC(=O)N2CCC(CN3CCCC3)CC2)cc1Cl,nt,nt,nt,-5.4%,nt
CCc1ccc(S(=O)(=O)c2nnn3c2nc(NCc2cccc(OC)c2)c2cc(Cl)ccc23)cc1,nt,nt,nt,2.6%,nt
Cc1c(Cl)cccc1NC(=O)c1ccc2c(c1)CCN2S(=O)(=O)c1ccccc1,nt,nt,nt,0.8%,nt
Clc1ccc2c(c1)[C@H]1OCC[C@H]1[C@@H](c1ccco1)N2,-3.2%,-3.8%,?,39.8µM*,100.5%
Cc1cc(Cl)n2c(nc3ccccc32)c1C#N,9.8%,nt,?,3.16µM*,8.28µM*
Cc1ccc(O)c(NC(=O)c2noc3c2CCc2ccccc2-3)c1,4.8%,nt,9.28µM*,-0.4%,?
O=C(NC(Cc1ccccc1)C(=O)O)C1CCN(S(=O)(=O)c2cccc(C(F)(F)F)c2)CC1 (stereo unspecified),3.5%,9.4%,-6.5%,1.8%,9.8%
CCOc1ncccc1C(=O)Nc1cc(S(=O)(=O)N2CCCCC2)ccc1C,1.2%,nt,9.28µM*,-1.5%,11.7µM*
O=C(c1ccc2c(c1)OCO2)N1CCC2(CC1)Oc1ccc(F)cc1C(=O)C21CC(c2cccnc2)=NO1 (stereo unspecified),43.8%,-4.9%,?,10.0%,?
NC1=NC[C@@H](Cc2ccc(O)cc2)N1CCc1cccc(F)c1,-2.3%,2.3%,1.85µM*,9.0%,10.4µM*
C=C(C)CNC(=S)N/N=C(\C)c1cccc(NC(C)=O)c1,57.7%,nt,?,-20.7%,19.5%
COc1ccccc1CNC(=O)CNC(=O)c1ccc(Br)o1,-11.3%,7.2%,46.1%,-21.8%,12.4%
CC(=O)Nc1ccc(S(=O)(=O)NC2=C(N3CCN(c4ccc(F)cc4)CC3)C(=O)c3ccccc3C2=O)cc1,?,7.3%,nt,?,0.738µM*
CCOc1ccc(C(C)=O)cc1CN1C(=O)c2ccccc2S1(=O)=O,-4.2%,0.8%,-5.9%,35.5µM*,-22.2%
CC(C)c1ccccc1OCC(=O)N1CCCCCCC1,17.1%,-10.0%,4.15µM*,-21.2%,20.9%
O=C(CC1OCC2CCCN2C1=O)Nc1ccc([N+](=O)[O-])cc1 (stereo unspecified),3.1%,-52.2%,24.4%,25.1µM*,5.6%
COc1cccc(CNC(=O)c2cc3c(=O)oc4ccc(C)cc4c3s2)c1,nt,nt,nt,6.5%,nt
SMILES,AMA1 RON2 block,NS1 function inh,Pf growth 96h,Sm TGR block,Pf growth 48h
CCOc1ccc(CN(C)C(=O)c2ccc3c(c2)NC(=O)C(C)S3)cc1OC (stereo unspecified),-4.4%,nt,?,5.1%,?
Cc1cccc(NC(=O)/C=C/c2ccc([N+](=O)[O-])s2)c1,-13.7%,5.5%,2.62µM*,-1.9%,?
O=C(NCc1ccc2c(c1)CCN2C(=O)c1ccncc1)c1ccc(Cl)cc1,nt,nt,nt,-1.8%,nt
CC[C@H](C)Cc1cn([C@@H](CCCCN)C(=O)NCCCCCCCCCCC(=O)N2CCNCC2)nn1,-2.6%,nt,?,-16.1%,11.7µM*
Cc1ccccc1N(C(=O)Cc1c[nH]c2ccccc12)C(C(=O)NC1CCCCC1)c1ccco1 (stereo unspecified),-1.8%[11.6 µM],8.1%,-4.3%,-1.0%,?
COc1ccc(C2(c3ccc(OC)cc3)NC(=O)N(CC(=O)N(C)C3CCC(C)CC3)C2=O)cc1 (stereo unspecified),-6.0%[11.6 µM],nt,?,4.7%,10.4µM*

# Screening results deposited in PubChem BioAssay by National Center for Advancing Translational Sciences (NCATS).
